Assay [1] can be described thus: small molecules captured by biotinylated probe aFSTL3 – biochemical, small-molecule microarray, fluorescence 635/667, stem cell growth factor project, primary screen (AID 1064).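 Also: measures binding of the biotinylated anti-FSTL3 antibody to printed compounds.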 The note with it: higher = more signal.
Assay [2] is described as follows: binders from COS7 lysate, DM2A8 probe, primary screen, torsin A project, cell lysate, small-molecule microarray, fluorescence 635/667 (AID 1065). The note with it: higher = more signal, COS7 lysate expressing mutant human TOR1A.
Assay [3] is described as follows: small molecules captured by biotinylated probe aFGF2 – biochemical, small-molecule microarray, fluorescence 635/667, stem cell growth factor project, primary screen (AID 1067).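 Also: measures binding of biotinylated aFGF2 protein to printed compounds on slides; z-score merges feature fluorescence and signal-to-noise across triplicate slides.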 The note with it: higher = more signal.
The nature of assay [4]: small molecules captured by biotinylated probe aFGF10 – biochemical, small-molecule microarray, fluorescence 635/667, stem cell growth factor project, primary screen (AID 1071).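 Also: score merges 667 nm spot intensity and signal to noise from triplicate slides.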 The note with it: higher = more signal.
Assay [5] concerns the target Neurogenic locus notch homolog protein 2 (Homo sapiens) (UniProt Q04721). In words: small molecules binding Notch2 protein – biochemical, small-molecule microarray, 635 nm fluorescence, stem cell growth factors, primary screen (AID 1073). The note with it: higher = more signal.
Assay [6] addresses Pro-neuregulin-1, membrane-bound isoform (Homo sapiens) (UniProt Q02297). In words: small molecules binding neuregulin-1 protein – biochemical, small-molecule microarray, fluorescence 635/667, psychiatric disease protein project, primary screen (AID 1075).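 Also: score combines 667 nm spot fluorescence with signal to noise.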 The note with it: NRG1 binding, 635 nm fluorescence, higher = more signal.
Assay [7] concerns Neuregulin-1 EGF-like domain. Put plainly: small molecules binding NRG1 EGF domain – biochemical, small-molecule microarray, 635 nm fluorescence, primary screen (AID 1081).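 Also: binding of the protein to compounds printed on small-molecule microarray slides.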 The note with it: higher = more signal.
Assay [8] in a line: FRG1 expression reporter modulators in myotubes – cell-based, C2C12 myotubes, firefly/Renilla luciferase, luminescence, FRG1 inhibition for FSHD, primary screen (AID 1084). The note with it: FRG1 promoter luciferase, higher = more signal, called active from +8 up or from −8 down.
A short description of assay [9]: small molecules captured by biotinylated probe aFST – biochemical, small-molecule microarray, fluorescence 635/667, stem cell growth factor project, primary screen (AID 1086).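 Also: score merges 667 nm fluorescence with signal-to-noise of each printed compound spot.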 To be noted: higher = more signal.
Assay [10] is described as follows: binders of probe aHhip on microarray, primary screen, stem cell growth factor project, biochemical, small-molecule microarray, fluorescence 635/667 (AID 1087).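 Also: score merges spot fluorescence at 667nm with spot signal to noise ratio.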 To be noted: higher = more signal.
Assay [11] deals with PRMT1 (protein arginine N-methyltransferase 1). Put plainly: small molecules binding arginine methyltransferase PRMT1 – biochemical, small-molecule microarray, 635 nm fluorescence, primary screen (AID 1088).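 Also: binding of Prmt1 protein to compounds spotted on small-molecule microarray slides.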 To be noted: higher = more signal.
The nature of assay [12]: growth effects on S. cerevisiae YJM789 – YJM789 clinical isolate, OD600, 24 h, basal, primary screen (AID 1089).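 Also: growth of clinical yeast isolate S. cerevisiae YJM 789 seeded 1000 cells per well; test concentration not given here.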 The note with it: higher = more signal, called active from +8 up or from −8 down.
Assay [13] in a line: S. pombe growth modifiers, basal conditions – strain 972, OD600, 24 h, no modulator, primary screen (AID 1090).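 Also: basal condition with compound alone and no growth modifier present; test concentration not given here.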 To be noted: S. pombe 972 growth, higher = more signal, called active from +8 up or from −8 down.
Assay [14] in a line: budding yeast growth modifiers under rapamycin – strain BY4716, OD600, 96 h, primary screen (AID 1091). Also: test concentration not given here. To be noted: S. cerevisiae BY4716 + rapamycin, higher = more signal, called active from +8 up or from −8 down.
Assay [15] addresses Torsin-1A-interacting protein 2 (Homo sapiens) (UniProt Q8NFQ8). In words: small molecules binding lysate-expressed LULL1 – cell lysate, human LULL1 lysate, 635/667 nm fluorescence, primary screen (AID 1092).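 Also: score merges per-feature 667 nm fluorescence with signal-to-noise.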 To be noted: small-molecule microarray, hLULL1 lysate binding, 635 nm fluorescence; higher = more signal.
A short description of assay [16]: optical density change of DRC41 E. coli – strain DRC41, OD650, 24 h, E. coli filamentation project, primary screen (AID 1093).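 Also: MC1000 strain lacking acrAB efflux and sulA so SOS filamentation is blocked; test concentration not given here.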 The note with it: E. coli DRC41 growth, higher = more signal, called active from +8 up or from −8 down.
Assay [17] in a line: probe aLefty2 binding to arrayed compounds – biochemical, biotinylated probe, 635/667 nm fluorescence, primary screen (AID 1094).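 Also: score merges spot fluorescence near 667 nm with spot signal-to-noise ratio.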 To be noted: small-molecule microarray, higher = more signal.
Assay [18] has as its system Noggin (protein binding on small-molecule microarray). In words: small molecules binding Noggin protein – biochemical, 635/667 nm fluorescence, primary screen (AID 1095).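 Also: score merges 667 nm feature fluorescence with signal to noise over triplicate slides.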 To be noted: 635 nm fluorescence, higher = more signal.
Assay [19] concerns the target Neurogenic locus notch homolog protein 3 (Homo sapiens) (UniProt Q9UM47). In words: small molecules binding NOTCH3 protein – biochemical, 635/667 nm fluorescence, primary screen (AID 1096). To be noted: small-molecule microarray, 635 nm fluorescence, higher = more signal.
Assay [20] can be described thus: probe aEGFR binding to arrayed compounds – biochemical, biotinylated probe, 635/667 nm fluorescence, primary screen (AID 1097).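 Also: probe is a biotinylated anti-EGFR antibody binding compounds printed on slides; score combines fluorescence near 667 nm and signal to noise of each spot.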 To be noted: small-molecule microarray, higher = more signal.

Active and inactive are the calls of the source.

Sequence of Torsin-1A-interacting protein 2 (Homo sapiens) (Q8NFQ8 whole entry, looked up): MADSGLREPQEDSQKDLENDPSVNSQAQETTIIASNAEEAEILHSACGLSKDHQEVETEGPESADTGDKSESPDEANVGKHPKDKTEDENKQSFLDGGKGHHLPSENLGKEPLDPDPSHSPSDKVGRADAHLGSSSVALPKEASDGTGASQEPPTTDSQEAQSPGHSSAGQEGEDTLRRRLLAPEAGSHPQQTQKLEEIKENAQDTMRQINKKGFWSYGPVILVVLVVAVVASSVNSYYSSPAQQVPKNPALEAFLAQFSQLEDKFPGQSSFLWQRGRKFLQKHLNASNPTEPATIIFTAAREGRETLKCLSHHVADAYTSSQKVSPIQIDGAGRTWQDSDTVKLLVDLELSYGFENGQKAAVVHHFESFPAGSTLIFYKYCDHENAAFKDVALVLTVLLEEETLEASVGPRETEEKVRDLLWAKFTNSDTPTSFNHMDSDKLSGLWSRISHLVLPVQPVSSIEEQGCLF
Sequence of Neurogenic locus notch homolog protein 3 (Homo sapiens) (Q9UM47 whole entry, looked up): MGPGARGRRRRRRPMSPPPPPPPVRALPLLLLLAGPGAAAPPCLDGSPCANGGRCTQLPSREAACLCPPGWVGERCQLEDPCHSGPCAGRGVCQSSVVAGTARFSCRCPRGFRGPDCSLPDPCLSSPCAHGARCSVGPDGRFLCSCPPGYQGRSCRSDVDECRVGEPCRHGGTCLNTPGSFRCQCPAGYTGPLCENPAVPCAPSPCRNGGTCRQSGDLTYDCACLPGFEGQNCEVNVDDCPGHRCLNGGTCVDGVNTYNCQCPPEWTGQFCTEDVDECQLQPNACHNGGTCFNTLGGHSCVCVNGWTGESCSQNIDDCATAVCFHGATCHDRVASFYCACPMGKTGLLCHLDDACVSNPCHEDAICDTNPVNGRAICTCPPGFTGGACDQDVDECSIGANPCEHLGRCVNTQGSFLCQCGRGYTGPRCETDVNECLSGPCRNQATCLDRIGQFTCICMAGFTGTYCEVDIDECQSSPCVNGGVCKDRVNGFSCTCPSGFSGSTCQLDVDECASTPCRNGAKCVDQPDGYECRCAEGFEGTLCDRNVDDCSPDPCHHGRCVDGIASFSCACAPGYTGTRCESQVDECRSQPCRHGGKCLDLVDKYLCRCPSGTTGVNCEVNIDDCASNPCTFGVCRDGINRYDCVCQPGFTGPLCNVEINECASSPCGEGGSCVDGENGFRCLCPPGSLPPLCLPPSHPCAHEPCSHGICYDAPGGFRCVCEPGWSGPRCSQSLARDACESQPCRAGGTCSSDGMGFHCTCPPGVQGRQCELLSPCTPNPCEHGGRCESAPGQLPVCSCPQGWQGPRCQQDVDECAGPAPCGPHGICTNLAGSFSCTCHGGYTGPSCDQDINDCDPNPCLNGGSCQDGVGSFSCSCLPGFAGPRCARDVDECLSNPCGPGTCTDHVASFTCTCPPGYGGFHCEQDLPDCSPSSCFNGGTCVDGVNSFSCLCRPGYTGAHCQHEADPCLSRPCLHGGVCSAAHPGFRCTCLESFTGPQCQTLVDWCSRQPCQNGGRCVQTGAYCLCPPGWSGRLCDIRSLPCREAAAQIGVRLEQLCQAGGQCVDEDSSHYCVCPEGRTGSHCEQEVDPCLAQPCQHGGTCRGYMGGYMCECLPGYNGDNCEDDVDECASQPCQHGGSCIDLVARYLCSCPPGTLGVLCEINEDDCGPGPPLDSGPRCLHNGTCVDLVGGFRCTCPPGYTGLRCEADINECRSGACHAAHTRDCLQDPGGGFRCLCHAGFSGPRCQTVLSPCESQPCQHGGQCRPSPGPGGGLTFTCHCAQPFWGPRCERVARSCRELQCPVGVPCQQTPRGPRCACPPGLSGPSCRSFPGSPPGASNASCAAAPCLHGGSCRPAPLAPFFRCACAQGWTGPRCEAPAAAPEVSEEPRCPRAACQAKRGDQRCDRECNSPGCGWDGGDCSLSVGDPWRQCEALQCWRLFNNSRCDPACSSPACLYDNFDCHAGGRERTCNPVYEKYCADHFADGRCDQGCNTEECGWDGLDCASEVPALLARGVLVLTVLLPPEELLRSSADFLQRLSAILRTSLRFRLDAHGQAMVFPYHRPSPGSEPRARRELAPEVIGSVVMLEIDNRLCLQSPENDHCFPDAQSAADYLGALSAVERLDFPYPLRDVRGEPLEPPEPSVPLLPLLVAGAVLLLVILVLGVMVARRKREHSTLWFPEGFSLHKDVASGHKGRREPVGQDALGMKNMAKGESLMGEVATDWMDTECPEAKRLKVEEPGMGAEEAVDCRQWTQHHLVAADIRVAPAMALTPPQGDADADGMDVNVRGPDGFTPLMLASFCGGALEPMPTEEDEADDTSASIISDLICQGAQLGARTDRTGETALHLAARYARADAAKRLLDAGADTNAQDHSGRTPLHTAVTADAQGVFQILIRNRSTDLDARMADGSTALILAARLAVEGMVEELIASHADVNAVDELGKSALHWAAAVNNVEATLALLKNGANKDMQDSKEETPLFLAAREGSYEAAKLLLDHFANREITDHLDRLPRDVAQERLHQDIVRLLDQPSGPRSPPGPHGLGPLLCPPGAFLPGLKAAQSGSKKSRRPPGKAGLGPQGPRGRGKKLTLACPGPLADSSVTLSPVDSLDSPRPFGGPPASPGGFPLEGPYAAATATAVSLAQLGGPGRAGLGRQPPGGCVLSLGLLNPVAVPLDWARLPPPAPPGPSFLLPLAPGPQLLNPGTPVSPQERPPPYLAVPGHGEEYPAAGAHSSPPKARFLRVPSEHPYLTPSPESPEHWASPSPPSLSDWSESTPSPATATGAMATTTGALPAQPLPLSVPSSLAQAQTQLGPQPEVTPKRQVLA
Sequence of Pro-neuregulin-1, membrane-bound isoform (Homo sapiens) (Q02297 whole entry, looked up, the tested form may be a part, canonical isoform): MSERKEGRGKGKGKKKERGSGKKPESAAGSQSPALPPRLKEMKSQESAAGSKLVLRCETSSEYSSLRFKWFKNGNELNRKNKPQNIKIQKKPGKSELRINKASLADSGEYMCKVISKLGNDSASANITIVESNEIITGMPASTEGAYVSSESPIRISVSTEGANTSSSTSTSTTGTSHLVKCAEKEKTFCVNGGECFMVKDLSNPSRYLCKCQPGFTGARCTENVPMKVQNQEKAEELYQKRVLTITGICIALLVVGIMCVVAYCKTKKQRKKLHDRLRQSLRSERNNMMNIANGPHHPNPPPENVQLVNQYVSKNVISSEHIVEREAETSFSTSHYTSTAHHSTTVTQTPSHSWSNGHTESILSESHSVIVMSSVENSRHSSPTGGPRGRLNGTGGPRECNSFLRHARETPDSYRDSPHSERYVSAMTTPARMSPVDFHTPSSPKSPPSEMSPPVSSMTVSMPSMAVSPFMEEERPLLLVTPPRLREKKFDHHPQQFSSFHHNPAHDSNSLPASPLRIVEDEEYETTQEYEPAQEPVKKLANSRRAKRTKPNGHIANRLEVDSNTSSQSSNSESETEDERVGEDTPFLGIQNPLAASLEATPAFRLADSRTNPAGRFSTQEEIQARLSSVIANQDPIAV

As for `CC(C)C(=C=CC[C@@H](O)c1ccc(OCCO)cc1)C[C@@H](O)COCc1ccccc1`, the composite z-score in assay [1] is -0.342; in [2] it was 0.3; in [3] it was -0.085; in assay [4] it was -0.376; in [5], -0.0534; in assay [6] it was -0.849. Further, the composite z-score in assay [7] was 0.449; in assay [9], -0.0716; in [10], -0.0994; in assay [11] it was 1.54; in assay [15], 1.93; in [17] it was -0.192. The composite z-score in assay [18] was 1.65; in [19], 0.652; in [20], -0.135. For the same molecule, the z-score in [8] is -1.74 (inactive); in assay [12], -1.06 (inactive); in [13] it was -1.09 (inactive); in assay [14], -0.418 (inactive); in assay [16] it was 1.14 (inactive).
As for `CCC(CC)C(O)C1C=CC2C(=O)NC(=O)C2N1Nc1ccc(Cl)cc1Cl` (stereo not given), the composite z-score was found to be 0.494 in assay [1]; 0.318 in assay [2]; 0.133 in [3]; 0.309 in assay [4]; 1.42 in [5]; 0.971 in assay [6]. The composite z-score in assay [7] was 1.08; in assay [9] it was 0.812; in assay [10] it was 0.0749; in assay [11], 1.4; in [15], 3.13; in [17] it was -0.0306. For the same molecule, the results for the composite z-score in assay [18], in assay [19] and in [20] were -0.284, 1.01 and -0.0352, respectively. Further, the z-score in [8] is -1.71 (inactive); in assay [12], 0.446 (inactive); in [13] it was -5.81 (inactive); in assay [14] it was 1.34 (inactive); in assay [16], -1.57 (inactive).
Turning to `O=C1c2ccccc2[C@](Cc2ccccc2I)(C(=O)NCCN2CCOCC2)[C@H](c2ccc(CO)cc2)N1Cc1ccccc1Cl`, the composite z-score in assay [1] was 0.118; in assay [2], 0.469; in assay [3], 0.07; in assay [4], 0.915; in assay [5] it was 1.13; in assay [6], 1.24. Further, the composite z-score in assay [7] stood at 1.29; in assay [9] it was 0.511; in assay [10] it was 0.0274; in assay [11], 1.55; in [15], 2.45; in [17], 0.225. In addition, the composite z-score stood at 0.72 in assay [18], 1.12 in [19] and 0.0523 in assay [20]. The z-score was -1.96 (inactive) in assay [8]; -0.747 (inactive) in assay [12]; -0.0063 (inactive) in assay [13]; -1.04 (inactive) in assay [14]; -0.116 (inactive) in assay [16].
As to `C=C(COC)/C(=C/C[C@@H](OC(C)=O)c1ccc(OCCO)cc1)c1cnc2ccccc2c1`, the composite z-score in [1] was -0.123; in assay [2] it was 0.093; in assay [3], 0.0059; in [4] it was 0.647; in assay [5], 0.912; in [6], 0.521. Also, the composite z-score in [7] was 0.957; in [9] it was 0.253; in assay [10], 0.0413; in assay [11] it was 1.19; in [15], 0.014; in assay [17], -0.0998. In addition, the composite z-score in assay [18] was 1.89; in assay [19], 1.08; in assay [20] it was -0.067. Besides, the z-score in assay [8] is -0.265 (inactive); in assay [12], -0.938 (inactive); in assay [13] it was -1.5 (inactive); in assay [14], -1.05 (inactive); in [16] it was 2.33 (inactive).
Regarding `CN(C)CCCC[C@@H]1NC(=O)[C@@H]2C[C@H](C(=O)NCCCCCCN)[C@H](c3cccc(OCCO)c3)N2C1=O`, the composite z-score was 1.58 in assay [1]; 2.15 in assay [2]; 0.044 in assay [3]; 0.973 in [4]; 1.57 in assay [5]; 2.24 in assay [6]. Further, the composite z-score in assay [7] is 1.42; in assay [9], 0.88; in assay [10] it was -0.103; in assay [11], 1.53; in assay [15], 3.25; in assay [17], 1.03. In addition, the composite z-score was 0.612 in [18], 0.395 in assay [19] and 0.54 in [20]. Moreover, the z-score in assay [8] is 0.0194 (inactive); in assay [12] it was -0.968 (inactive); in [13] it was -4.9 (inactive); in assay [14], -0.883 (inactive); in [16] it was 0.26 (inactive).

(Values after PubChem BioAssay.)
